In PubChem BioAssay (Tox21):
Unmarked numbers belong to inactive results. The source made the active and inactive calls. Calls come from the whole dose curve; as a rule, active = well fitted curve in the direction sought with a large enough effect in the repeat runs; inconclusive = weak or mixed curves; inactive = flat fitted curve, though single readings scatter.

Test: qHTS assay to test for compound auto fluorescence at 590 nm (red) in HEK293 cells (AID 720679)
Conditions: red autofluorescence 540/590 nm; series mostly up to 91.3 µM; fluorescence, % of fluorescent control: at the top concentration
From the text: National Center for Advancing Translational Sciences [NCATS]
NIH Chemical Genomics Center [NCGC]
U.S. Environmental Protection Agency [EPA]
National Institutes of Environmental Health Sciences [NIEHS]
National Toxicology Program [NTP]
U.S. Food and Drug Administration [FDA]
Compound auto fluorescence often interferes with screening of the compound library against various biological targets and signaling pathways. Some of these compounds may have fluorophoric properties. Such properties may interfere with the assay outputs resulting in false positives and/or negatives. To decrease such complications and ensure the compound activities are relevant in terms of biological response, the Tox21 10K compound library was screened for auto fluorescence.
From the fluorophores used as reporter signals in our screening assays, the auto fluorescence equivalencies of compounds against three fluorophores have been evaluated: Triamterene, Fluorescein and Rose Bengal sodium for blue, green and red fluorescence, respectively. The fluorescence intensities were measured using Excitation/Emission wavelengths at 405/460nm, 485/535nm and 540/590nm for blue, green and red labels, respectively. This assay includes the red fluorescence data.
Tox21 Assay Protocol Summary:
2,000 HEK293 cells in 5 uL of culture medium containing 10% dialyzed FBS per well were dispensed into black wall/clear bottom 1536-well plates using a Multidrop Combi Dispenser (Thermo Scientific). The assay plates were incubated for 4-5 hr at 37C to allow cell attachment to the well bottom, followed by the transfer of 23 nL compound or DMSO vehicle by a pintool work station (Kalypsys, San Diego, CA). After the assay plates were incubated overnight at 37C and 5% CO2, fluorescence intensities in the assay plates were measured by an Envision (PerkinElmer, Shelton, CT) plate reader using three labels for measuring blue, green and red fluorescence at […] 460, 535 and 590nm respectively.
% is set by controls: 0 for no effect and ±100 for the full control effect.

SMILES | fluorescence, % of fluorescent control | Potency
CC1=NC(C)OC1C (stereo not given) | 0.368% | 
CCCCCCCC/C=C/CCCCCCCC1=NCCN1CCO | 0.124% | 
CCCC/C=C/CCCCO | -0.0916% | 
CCCCCCOC(=O)c1ccc(O)cc1 |  | inactive
Cc1ccc(O)c2ncccc12 | 0.0759% [at 46 µM] | 
CCc1cc(SCc2sc(-c3ccc(C(F)(F)F)cc3)nc2CN2CCN(c3ccc(OC)cc3)CC2)ccc1OCC(=O)O | -0.0116% | 
O=C1CCCCCN1SSN1CCCCCC1=O | 0.0747% | 
CCCCCCCCOc1ccccc1C(=O)Nc1ccc(C(=O)OCC[N+](C)(CC)CC)cc1 | 0.172% [at 46 µM] | 
Cc1onc(-c2c(Cl)cccc2Cl)c1C(=O)N[C@@H]1C(=O)N2[C@@H]1SC(C)(C)[C@@H]2C(=O)O | 0.41% [at 46 µM] | 
Nc1ccc(N)c2ccccc12 | 0.98% | 
CCCC1O[C@@H]2C[C@H]3[C@@H]4CCC5=CC(=O)C=C[C@]5(C)[C@H]4[C@@H](O)C[C@]3(C)[C@]2(C(=O)CO)O1 (stereo not given in full) |  | inactive
C=CC(=O)OCC(CO)(COC(=O)C=C)COC(=O)C=C |  | inactive
Cc1c(C)c2c(c(C)c1OC(=O)CCC(=O)O)CC[C@@](C)(CCC[C@H](C)CCC[C@H](C)CCCC(C)C)O2 |  | inactive
CCOc1ccc2nc3cc(N)ccc3c(N)c2c1 | -0.49% [at 46 µM] | 
N=C1N=C(N)c2cc3ccccc3cc21 | 0.239% | 
OCCN1CCN(CC/C=C2/c3ccccc3Sc3ccc(C(F)(F)F)cc32)CC1 | 0.0746% [at 46 µM] | 
CC(C)(C)CC(C)(C)c1ccc(OCCOCC[N+](C)(C)Cc2ccccc2)cc1 |  | inactive
CCC(Cl)C(Cl)C(Cl)CC(Cl)C(Cl)C(C)Cl (stereo not given) | -0.0469% | 
CCCCCCCCn1sc(Cl)c(Cl)c1=O | 0.241% | 
CCCCCCC[N+](CC)(CC)CCCCc1ccc(Cl)cc1 | -0.312% [at 18.6 µM] | 

SMILES | fluorescence, % of fluorescent control | Potency
C[C@H](CCC(=O)O)[C@H]1CC[C@H]2[C@@H]3CC[C@@H]4C[C@H](O)CC[C@]4(C)[C@H]3CC[C@]12C |  | inactive
CC(=O)S[C@@H]1CC2=CC(=O)CC[C@]2(C)[C@H]2CC[C@@]3(C)[C@@H](CC[C@@]34CCC(=O)O4)[C@H]12 |  | inactive
CCCC(C)c1ccccc1O (stereo not given) | 0.0696% | 
Cc1cc(O)c2ccccc2c1O | -0.292% [at 46 µM] | 
c1cc(C(c2ccc(OCC3CO3)cc2)c2ccc(OCC3CO3)cc2)ccc1OCC1CO1 (stereo not given) | 0.122% | 
Cc1cc(N)c(S(=O)(=O)O)cc1Cl | 0.407% [at 95.7 µM] | 
OC1(c2ccc(Cl)c(C(F)(F)F)c2)CCN(CCCC(c2ccc(F)cc2)c2ccc(F)cc2)CC1 | -0.082% [at 46 µM] | 
Nc1c2ccccc2nc2ccccc12 |  | inactive
Cc1cc(=O)oc2cc(N(C)C)ccc12 | 0.17% | 
CCOC(=O)O[C@H](C)OC(=O)c1ccc2c(c1)cc(C(=O)NC1CCN(C(C)C)CC1)n2Cc1cc(-c2ccc(Cl)s2)on1 | -0.0558% | 
CCCCCCCC/C=C\CCCCCCCCOCCO | 0.0521% [at 95.7 µM] | 
CCc1cc(Cc2cc(CC)c(N)c(CC)c2)cc(CC)c1N | -0.138% | 
COc1ccc(-c2ccc3cc(C(=O)O)ccc3c2)cc1C12CC3CC(CC(C3)C1)C2 | -0.156% [at 46 µM] | 
Cc1cccc(S(=O)(=O)O)c1C | 0.1% | 
Cc1cc(O)c(C(C)(C)C)cc1Sc1cc(C(C)(C)C)c(O)cc1C | 0.307% | 
CC(=O)N1CCN(c2ccc(OC[C@H]3CO[C@](Cn4ccnc4)(c4ccc(Cl)cc4Cl)O3)cc2)CC1 |  | inactive
O=C(NOCC1CC1)c1ccc(F)c(F)c1Nc1ccc(I)cc1Cl | 0.0316% [at 46 µM] | 
CN(C/C=C/C#CC(C)(C)C)Cc1cccc2ccccc12 | 0.0786% [at 46 µM] | 
O=C1c2ccccc2Cc2ccccc21 | -0.423% | 
CN(C)c1ccc(C2(c3ccc(N(C)C)cc3)OC(=O)c3cc(N(C)C)ccc32)cc1 | -0.542% | 
